Screening data: PubChem, The Scripps Research Institute Molecular Screening Center
CHRM1 antagonist – human M1 muscarinic receptor antagonists, primary screen, CHO-K1 cells, Fluo-8 calcium fluorescence, 1536-well | CHO-K1 hM1, ACh EC80 antagonist | inhibition, % at 3 µM | actives 1.3% (n = 360,000) | Muscarinic acetylcholine receptor M1 (Homo sapiens), P11229 | AID 588852, 2011;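 active = percent inhibition above its own plate's cutoff, namely the mean of that plate's compound wells plus 3 SD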;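 also: peak over basal fluorescence ratio during 140 s after agonist addition; 0% = ACh EC80 plus DMSO and 100% = DMSO alone without agonist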
Target sequence (P11229 whole entry, looked up): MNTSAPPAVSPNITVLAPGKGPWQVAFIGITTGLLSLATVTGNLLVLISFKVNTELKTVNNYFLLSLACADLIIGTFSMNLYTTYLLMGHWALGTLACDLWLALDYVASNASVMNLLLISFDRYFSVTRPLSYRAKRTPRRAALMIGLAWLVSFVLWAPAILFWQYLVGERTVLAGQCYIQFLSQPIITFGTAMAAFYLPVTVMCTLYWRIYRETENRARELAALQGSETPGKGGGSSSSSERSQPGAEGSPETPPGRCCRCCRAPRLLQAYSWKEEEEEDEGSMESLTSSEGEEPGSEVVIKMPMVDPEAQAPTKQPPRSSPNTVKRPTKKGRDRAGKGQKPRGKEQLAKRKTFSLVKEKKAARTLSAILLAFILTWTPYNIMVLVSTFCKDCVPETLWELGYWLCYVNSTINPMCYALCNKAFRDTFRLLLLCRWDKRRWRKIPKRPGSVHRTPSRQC
M1 ag – human M1 muscarinic receptor agonists, primary screen, Fluo-8 calcium fluorescence, CHO-K1 cells, HTS; Muscarinic acetylcholine receptor M1 (Homo sapiens), P11229; CHO-K1 hM1, agonist mode; 0% DMSO, 100% acetylcholine EC100; activation, % at 3 µM; actives 0.33% (n = 360,000);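 active = activation above the run's mean compound activation plus 3 SD, cut at about 16% in these data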;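 also: peak over basal fluorescence ratio within a 140 s kinetic read after compound addition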
M1 PAM parental – nonselective calcium activators in parental CHO-K1 cells, primary screen, counter-screen for M1 PAM project, cell-based, Fluo-8 calcium fluorescence, full deck, 1536-well | ATP EC20; 0% at ATP EC20, 100% at ATP max | activation, % at 3 µM | actives 0.02% (n = 360,000) | AID 602247, 2012;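 active = activation above the run cutoff, the mean activation of all test compounds plus 3 SD, cut at about 40% in these data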;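 also: peak over basal fluorescence ratio in a 140 s read after ATP addition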
CHO-K1 Ca ag – counter-screen for M1 agonists: effect in parental CHO-K1 cells; actives 0.48% (n = 360,000); activation, % at 3 µM; Fluo-8 calcium fluorescence; scaled to maximal ATP response, vehicle zero; in the data active = activation above about 15%;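 also: untransfected CHO-K1 host cells lacking M1 receptor as counterscreen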
CHRM1 PAM – human M1 muscarinic receptor positive allosteric modulators, primary screen, CHO-K1 cells, Fluo-8 calcium fluorescence, 1536-well | Muscarinic acetylcholine receptor M1 (Homo sapiens), P11229 | actives 0.088% (n = 360,000) | AID 588819, 2011 | activation, % at 3 µM | CHO-K1 hM1, ACh EC20; 0% = ACh EC20, 100% = maximal ACh; in the data active = activation above about 19%, passing the limit was not always enough
CHO-K1 Ca antag – counter-screen for M1 antagonists: effect in parental CHO-K1 cells; ATP-induced calcium, Fluo-8 fluorescence; inhibition, % at 3 µM; actives 0.6% (n = 360,000); AID 602250;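 active = inhibition above a per-plate cutoff, the plate's mean sample inhibition plus 3 SD, cut at about 24% in these data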;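 also: 0% = DMSO plus EC80 ATP and 100% = DMSO alone without ATP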
* marks the source's active call; other numbers are inactive results; . = no result given. Sampled rows, rich in hits. Any-hit rate of the full collection: about 2.4%.

SMILES	CHRM1 antagonist	M1 ag	M1 PAM parental	CHO-K1 Ca ag	CHRM1 PAM	CHO-K1 Ca antag
CN(C)C(CNC(C(=O)Nc1ccc(F)cc1)c1ccccc1)c1ccccc1 (stereo not given)	84*	-7	9	4	-31	-15
CC1CC(C)CN(C(=O)CN2C(=O)NC(c3ccccc3)(c3ccccc3)C2=O)C1 (stereo not given)	-5	3	22	6	3	-15
CCc1ccc(CNn2cnnc2SCC(=O)NC(C)(C)C)cc1	0	-2	-4	0	-1	15
O=C(NCc1ccccc1)C(c1ccc(F)cc1)N(Cc1cccs1)C(=O)c1cnccn1 (stereo not given)	11	2	23	5	-6	-1
CCOC(=O)C1=CCN(S(=O)(=O)c2ccc(Cl)cc2)C1c1ccc(C)cc1 (stereo not given)	0	-4	-8	0	-1	24*
O=C1NC(Cc2c[nH]c3ccccc23)C(=O)N1Cc1ccccc1 (stereo not given)	-14	-2	5	1	12	-4
COc1cccc(/C(C#N)=C/c2c(-c3ccc(Cl)cc3)nc3c(C)cccn23)c1	48*	-5	10	0	-22	-13
CN(C)[C@@H]1CCC[C@H]1OC(=O)C(c1ccccc1)c1ccccc1	92*	-7	3	0	-26	-7
COc1cc(C2CC(=O)C3=C(C2)Nc2ncnn2C3c2cccs2)cc(OC)c1OC (stereo not given)	-14	1	14	0	21	-10
COc1ccc(NC2=Nc3cccc4cccc2c34)cc1	7	19*	7	4	-12	-6
Cc1ccc(COc2ccc(CNCCCN3CCCCCC3=O)cc2)cc1	46*	-10	11	5	-33	-14
COc1ccccc1NC(=O)c1cc2cc(Br)ccc2cc1O	32	-3	-9	15*	-16	29*
Cc1ccccc1NS(=O)(=O)c1ccc2oc(=O)ccc2c1	3	-2	-4	1	-3	-8
Cc1ccccc1C(=O)NNC(=S)NC(=O)c1cccs1	13	51*	-24	37*	-15	2
Cc1ccc(OCC(=O)Nc2ccncc2)cc1C	6	3	15	10	-4	-15
COc1ccc(N/N=C(\C#N)C(=N)N2CCCCC2)cc1	-9	-3	13	0	4	-3
CC(C)N(C(=O)Cn1cc(S(=O)(=O)CC(=O)Nc2ccccc2)c2ccccc21)C(C)C	-6	-4	9	0	4	-3
CCN(CC)CCOC(=O)CCc1cccc2ccccc12	11	-3	16	1	-13	-11
CCOC(=O)N1CCN(C(=O)c2ccc(OCC)c(OCC)c2)CC1	-5	-3	-9	0	-5	37*
CSc1ccccc1C(=O)C1CCCN(Cc2c(C)n(C)n(-c3ccccc3)c2=O)C1 (stereo not given)	79*	-13	-7	7	-33	15
COc1ccc(/C=C2/Sc3ccc(C(=O)N4CCOCC4)cc3NC2=O)cc1OC	-4	0	14	2	4	-21
Nc1c(C(=O)O)cnc2c(-c3ccc(Cl)cc3)cnn12	5	-1	6	0	4	-4
C=CCn1c(C)cc(C(=O)COc2ccc(C)nc2[N+](=O)[O-])c1C	2	-1	-2	17*	-5	9
C[N+]1(CCOC(=O)C2(c3ccccc3)CCCC2)CCCCC1	100*	-6	13	0	-23	-9
O=C(COc1ccc2ccccc2c1)Nc1ccncc1	18	0	0	14	-3	24*
SMILES	CHRM1 antagonist	M1 ag	M1 PAM parental	CHO-K1 Ca ag	CHRM1 PAM	CHO-K1 Ca antag
CC(C)(CO)NCc1cc(Br)ccc1OCc1ccccc1	-1	-10	13	1	5	-21
Oc1ccccc1/C=N/N1CCCCC1	5	31*	1	0	-5	-3
C/C(=N\NC(=O)OC(C)(C)C)c1ccc(-n2ccnc2)cc1	9	0	-5	1	-2	-1
Cc1cc(Br)ccc1NC(=O)CN1C(=O)C2C3CC(c4ccccc4)C(C3)C2C1=O (stereo not given)	21	-5	3	2	-7	2
Cc1c(C(=O)c2ccc(N(C)C)cc2)c2ccccn2c1CCC#N	2	0	-18	0	5	25*
CC(=O)Nc1ccc(C(=O)OCC(=O)Nc2c(C)n(C)n(-c3ccccc3)c2=O)cc1	-14	-3	-18	0	12	15
CCCCN1C(=O)C(CC(=O)NC2CCCCC2)CC(C(=O)N(C(C)C)C(C)C)=C1C (stereo not given)	-22	-5	10	0	16	-2
CCN(CC)CCSc1nnc2c3ccccc3n(Cc3ccccc3)c2n1	51*	-6	13	1	-22	-8
CC(C)n1c(CCC(=O)O)ccc1-c1ccccc1	22*	-3	-9	0	-4	-9
COC(=O)c1cc(S(=O)(=O)N2CCC(c3ccccc3)C2)c[nH]1 (stereo not given)	-4	3	-4	8	3	3
COc1ccccc1Cn1c(C)c(C(=O)NCc2ccc(C#N)cc2)sc1=O	32*	16*	19	28*	-33	-4
CCCCCCSc1ccc([C@H]2N[C@@](C)(C(=O)OC)[C@H]3C(=O)N(C)C(=O)[C@@H]23)cc1	36*	-5	-16	2	-18	6
CN(CC(=O)Nc1ccc(Cl)c(C(F)(F)F)c1)CC(=O)NC1CCCCC1	26*	6	0	12	-6	2
c1ccc2c(CCNc3ncnc4nc[nH]c34)cccc2c1	54*	7	-2	11	-20	24
Cc1cc(NC(=O)CS(=O)(=O)c2cn(Cc3cccc(C(F)(F)F)c3)c3ccccc23)no1	-8	18*	4	4	7	-5
O=C(CSc1ccc2nnc(-c3ccccc3)n2n1)NCc1ccc2c(c1)OCO2	-14	1	15	0	5	-12
O=C(O)CN(c1ccc(F)cc1)S(=O)(=O)c1ccc2c(c1)OCCO2	-18	-3	5	0	13	-5
O=C(C1CC1)N1CCc2sccc2C1c1ccc(Cl)cc1 (stereo not given)	13	-7	14	2	-4	-12
